Data from PubChem BioAssay AID588430 (Broad Institute, 2011).
Results with a measured potency or affinity are listed apart. Records with an inconclusive call do not appear. The source made the active and inactive calls.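 The calls were made as follows: active = compound whose fitted half-maximal inhibition concentration is at most triple the top dose in every replicate run; inconclusive = runs disagree, or flat partial inhibition, or poor curve fit; inactive = every run inactive: flat, opposite effect, or too weak.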

Biological target: Cyclin-dependent kinase 5 activator 1 (Homo sapiens) + Cyclin-dependent kinase 5 (Homo sapiens) (UniProt Q15078+Q00535)
Assay: human CDK5 activity blockade – biochemical, microfluidic mobility shift, dry powder, selectivity assay for GSK-3 alpha inhibitor project, dose response (AID 588430)
Details: CDK5-p25 kinase, Caliper mobility shift, peptide conversion; series mostly up to 35 µM

Sequence of Cyclin-dependent kinase 5 activator 1 (Homo sapiens) + Cyclin-dependent kinase 5 (Homo sapiens) (Q00535 whole entry, looked up): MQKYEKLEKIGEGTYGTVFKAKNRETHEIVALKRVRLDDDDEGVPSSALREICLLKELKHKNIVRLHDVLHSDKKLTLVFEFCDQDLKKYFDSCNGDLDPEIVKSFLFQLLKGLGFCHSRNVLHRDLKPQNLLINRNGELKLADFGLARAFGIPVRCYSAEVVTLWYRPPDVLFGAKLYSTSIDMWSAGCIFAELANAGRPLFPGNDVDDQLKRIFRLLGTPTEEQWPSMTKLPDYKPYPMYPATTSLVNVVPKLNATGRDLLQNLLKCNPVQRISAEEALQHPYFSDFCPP
Sequence of Cyclin-dependent kinase 5 activator 1 (Homo sapiens) + Cyclin-dependent kinase 5 (Homo sapiens) (Q15078 whole entry, looked up): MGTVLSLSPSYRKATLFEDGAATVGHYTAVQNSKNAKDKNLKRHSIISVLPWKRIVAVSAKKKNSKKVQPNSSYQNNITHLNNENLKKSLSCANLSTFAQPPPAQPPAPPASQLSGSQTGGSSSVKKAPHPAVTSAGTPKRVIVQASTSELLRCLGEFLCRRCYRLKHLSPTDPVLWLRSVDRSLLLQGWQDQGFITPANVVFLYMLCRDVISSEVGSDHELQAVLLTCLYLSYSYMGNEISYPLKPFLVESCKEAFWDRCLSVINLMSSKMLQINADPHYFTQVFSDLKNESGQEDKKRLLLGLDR

outcome, inactive:
COc1ccc(OC)c(/C=N/NC(=O)c2nnn(-c3nonc3N)c2-c2cccs2)c1
Nc1nonc1-n1nnc(C(=O)N/N=C/c2ccccc2Cl)c1CN1CCOCC1
O=C(Nc1ccsc1C(=O)NC1CCCCC1)c1ccc(F)cc1
CN(C)Cc1c(C(=O)N/N=C/c2ccncc2)nnn1-c1nonc1N
CCOC(=O)c1ccc2ncc(C(=O)OCC)c(Nc3ccc(N4CCOCC4)cc3)c2c1
Fc1ccc(CSc2nnc(-c3ccncc3)o2)cc1
Nc1nc(NCCCN2CCOCC2)nc(Nc2cccc(Cl)c2)c1[N+](=O)[O-]
c1ccc(-c2nc(NCCCn3ccnc3)c3ccccc3n2)cc1
